6 molecules from the supplement of paper PMC7411054 can be followed below.

Common to all, as to details: treatment time: 24 h
The test system of assay [1] is A549-ACTB-RAB5A. Briefly: lowest phenotypically active concentration; higher = less potent. In a few lines: (§1)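 Fifteen reporter lines derived from A549, HepG2 and WPMY1 cells by gene editing, carrying BFP for segmentation plus GFP and RFP/FusionRed markers, were exposed to 0.3, 1, 3 or 9 µM for 24 h in four wells each and imaged live. Live-cell features from each well were normalised to solvent control wells. A well set counted as deviating when ≥3 of 4 wells lay beyond the 95th percentile of control Euclidean distances, and as reproducible when the median replicate Pearson correlation exceeded the 95th percentile of non-replicates. Phenotypic activity was assigned only when both criteria were met.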

Assay [2] deals with HepG2-ACTB-RAB5A. The assay is described as above. In a few lines: as §1
Assay [3] has as its system WPMY1-GM130-SQSTM1. Described as above. In a few lines: as §1
The subject of assay [4] is A549-ACTB-RAB5A. Briefly: phenotypically active (imaging signature differs from DMSO and reproducible) at any of 0.3-9 uM (binary (1 = active, 0 = inactive)); higher = active. In a few lines: as §1
In a further assay the test system is A549-CANX-COX4. The assay is described as above. In a few lines: as §1
For assay [5], the system named is A549-GM130-SQSTM1. Described as above. The procedure, abridged:
as §1

The next assay relates to A549-TP53BP1-CLTA. Described as above. The procedure, abridged:
as §1

The next assay has as its system A549-TUBA1B-RELA. The description is as above. In a few lines:
as §1

Assay [6] deals with HepG2-ACTB-RAB5A. The description is as above. The procedure, abridged: as §1
For another assay, the system named is HepG2-CANX-COX4. Described as above. In a few lines: as §1
The subject of a further assay is HepG2-GM130-SQSTM1. The assay is described as above. The procedure, abridged:
as §1

Another assay relates to HepG2-TP53BP1-CLTA. The description is as above. The procedure, abridged:
as §1

A further assay concerns HepG2-TUBA1B-RELA. The description is as above. In a few lines: as §1
Another assay concerns WPMY1-ACTB-RAB5A. The description is as above. In a few lines:
as §1

Another assay has as its system WPMY1-CANX-COX4. Described as above. The procedure, abridged: as §1
The test system of assay [7] is WPMY1-GM130-SQSTM1. The description is as above. The procedure, abridged:
as §1

The next assay concerns WPMY1-TP53BP1-CLTA. Described as above. The procedure, abridged:
as §1

In the next assay the test system is WPMY1-TUBA1B-RELA. Described as above. In a few lines: as §1
In assay [8] the test system is A549-GM130-SQSTM1. Briefly: lowest phenotypically active concentration; higher = less potent. In a few lines:
as §1

Consider `CCOC(=O)C1=C[C@]2(CC)CCCN3CCc4c(n1c1ccccc41)[C@@H]32` [Vinpocetine], for which the “lowest phenotypically active concentration” value with A549-ACTB-RAB5A [1], in the assay on HepG2-ACTB-RAB5A [2] and with WPMY1-GM130-SQSTM1 [3] was 9 µM in each case. The phenotypically active with A549-ACTB-RAB5A [4] is 1 (active); in the assay on A549-CANX-COX4, 0 (inactive); with A549-GM130-SQSTM1 [5] it was 0 (inactive); in the assay on A549-TP53BP1-CLTA it was 0 (inactive); with A549-TUBA1B-RELA, 0 (inactive); in the assay with HepG2-ACTB-RAB5A [6], 1 (active). Besides, the phenotypically active in the assay on HepG2-CANX-COX4, with HepG2-GM130-SQSTM1, with HepG2-TP53BP1-CLTA, with HepG2-TUBA1B-RELA, with WPMY1-ACTB-RAB5A and in the assay on WPMY1-CANX-COX4 was 0 (inactive) throughout. Besides, the phenotypically active is 1 (active) in the assay with WPMY1-GM130-SQSTM1 [7], 0 (inactive) in the assay on WPMY1-TP53BP1-CLTA and 0 (inactive) in the assay on WPMY1-TUBA1B-RELA.

On to `CC(C)(C(=O)c1cccnc1)c1cccnc1` [metyrapone], for which the “lowest phenotypically active concentration” value with A549-GM130-SQSTM1 [8] was 9 µM. In addition, the phenotypically active in the assay with A549-ACTB-RAB5A [4] is 0 (inactive); with A549-CANX-COX4 it was 0 (inactive); in the assay on A549-GM130-SQSTM1 [5], 1 (active); with A549-TP53BP1-CLTA, 0 (inactive); with A549-TUBA1B-RELA it was 0 (inactive); in the assay with HepG2-ACTB-RAB5A [6], 0 (inactive). Moreover, the phenotypically active in the assay on HepG2-CANX-COX4, in the assay on HepG2-GM130-SQSTM1, in the assay with HepG2-TP53BP1-CLTA, in the assay with HepG2-TUBA1B-RELA, with WPMY1-ACTB-RAB5A and with WPMY1-CANX-COX4 was 0 (inactive) each time. In addition, the phenotypically active with WPMY1-GM130-SQSTM1 [7], with WPMY1-TP53BP1-CLTA and with WPMY1-TUBA1B-RELA was 0 (inactive) throughout.

With `O=C1NCCCc2c1oc1ccc(O)cc21`, the “lowest phenotypically active concentration” value in the assay with A549-ACTB-RAB5A [1] and with WPMY1-GM130-SQSTM1 [3] was 9 µM in each case. In addition, the phenotypically active in the assay with A549-ACTB-RAB5A [4] was 1 (active); with A549-CANX-COX4, 0 (inactive); in the assay on A549-GM130-SQSTM1 [5], 0 (inactive); in the assay on A549-TP53BP1-CLTA it was 0 (inactive); in the assay with A549-TUBA1B-RELA it was 0 (inactive); with HepG2-ACTB-RAB5A [6], 0 (inactive). The phenotypically active in the assay with HepG2-CANX-COX4 is 1 (active); in the assay on HepG2-GM130-SQSTM1 it was 0 (inactive); in the assay on HepG2-TP53BP1-CLTA, 0 (inactive); in the assay on HepG2-TUBA1B-RELA, 1 (active); with WPMY1-ACTB-RAB5A, 1 (active); in the assay with WPMY1-CANX-COX4 it was 0 (inactive). Moreover, the phenotypically active is 1 (active) in the assay with WPMY1-GM130-SQSTM1 [7], 0 (inactive) with WPMY1-TP53BP1-CLTA and 1 (active) in the assay with WPMY1-TUBA1B-RELA.

For `CC[C@H](Nc1ncnc2[nH]cnc12)c1nc2cccc(F)c2c(=O)n1-c1ccccc1` [idelalisib], in the assay with A549-ACTB-RAB5A [1], the “lowest phenotypically active concentration” value came to 9 µM. The phenotypically active is 1 (active) in the assay with A549-ACTB-RAB5A [4]; 0 (inactive) in the assay on A549-CANX-COX4; 0 (inactive) in the assay with A549-GM130-SQSTM1 [5]; 0 (inactive) with A549-TP53BP1-CLTA; 0 (inactive) in the assay with A549-TUBA1B-RELA; 0 (inactive) in the assay with HepG2-ACTB-RAB5A [6]. For the same molecule, the phenotypically active is 0 (inactive) in the assay on HepG2-CANX-COX4; 0 (inactive) in the assay with HepG2-GM130-SQSTM1; 0 (inactive) with HepG2-TP53BP1-CLTA; 0 (inactive) in the assay with HepG2-TUBA1B-RELA; 1 (active) in the assay on WPMY1-ACTB-RAB5A; 0 (inactive) in the assay with WPMY1-CANX-COX4. Further, the phenotypically active in the assay with WPMY1-GM130-SQSTM1 [7], with WPMY1-TP53BP1-CLTA and in the assay with WPMY1-TUBA1B-RELA was 0 (inactive) throughout.

`C=C1CC[C@H](O)C/C1=C\C=C1\CCC[C@]2(C)[C@@H]([C@H](C)/C=C/[C@H](C)C(C)C)CC[C@@H]12` [Calciferol]: the “lowest phenotypically active concentration” value in the assay with A549-GM130-SQSTM1 [8] came to 9 µM. In addition, the phenotypically active with A549-ACTB-RAB5A [4] was 0 (inactive); in the assay on A549-CANX-COX4, 0 (inactive); in the assay on A549-GM130-SQSTM1 [5], 1 (active); in the assay with A549-TP53BP1-CLTA, 0 (inactive); with A549-TUBA1B-RELA, 0 (inactive); with HepG2-ACTB-RAB5A [6], 0 (inactive). For the same molecule, the phenotypically active in the assay with HepG2-CANX-COX4, with HepG2-GM130-SQSTM1, in the assay with HepG2-TP53BP1-CLTA, in the assay on HepG2-TUBA1B-RELA, in the assay on WPMY1-ACTB-RAB5A and in the assay on WPMY1-CANX-COX4 was 0 (inactive) in each case. Moreover, the phenotypically active in the assay with WPMY1-GM130-SQSTM1 [7], with WPMY1-TP53BP1-CLTA and in the assay with WPMY1-TUBA1B-RELA was 0 (inactive) throughout.

On to `O=c1c(-c2ccc(O)cc2)coc2cc(O)cc(O)c12` [Genistein], for which, in the assay on A549-GM130-SQSTM1 [8], the “lowest phenotypically active concentration” value came to 9 µM. Besides, the phenotypically active in the assay with A549-ACTB-RAB5A [4] is 0 (inactive); with A549-CANX-COX4 it was 0 (inactive); with A549-GM130-SQSTM1 [5], 1 (active); in the assay with A549-TP53BP1-CLTA it was 1 (active); with A549-TUBA1B-RELA, 1 (active); in the assay with HepG2-ACTB-RAB5A [6] it was 0 (inactive). Besides, the phenotypically active in the assay on HepG2-CANX-COX4 was 0 (inactive); with HepG2-GM130-SQSTM1 it was 0 (inactive); with HepG2-TP53BP1-CLTA, 0 (inactive); in the assay with HepG2-TUBA1B-RELA, 0 (inactive); in the assay on WPMY1-ACTB-RAB5A it was 1 (active); in the assay with WPMY1-CANX-COX4, 1 (active). For the same molecule, the phenotypically active with WPMY1-GM130-SQSTM1 [7] is 0 (inactive); in the assay with WPMY1-TP53BP1-CLTA, 1 (active); with WPMY1-TUBA1B-RELA, 1 (active).
